Here are results for 34 molecules from ChEMBL document CHEMBL1961873, “Compounds: GSK PKIS; Assays: Nanosyn kinase panel” (2012).

Mitogen-activated protein kinase kinase kinase kinase 4 (Homo sapiens), sequence (O95819 2-1239 limits assumed): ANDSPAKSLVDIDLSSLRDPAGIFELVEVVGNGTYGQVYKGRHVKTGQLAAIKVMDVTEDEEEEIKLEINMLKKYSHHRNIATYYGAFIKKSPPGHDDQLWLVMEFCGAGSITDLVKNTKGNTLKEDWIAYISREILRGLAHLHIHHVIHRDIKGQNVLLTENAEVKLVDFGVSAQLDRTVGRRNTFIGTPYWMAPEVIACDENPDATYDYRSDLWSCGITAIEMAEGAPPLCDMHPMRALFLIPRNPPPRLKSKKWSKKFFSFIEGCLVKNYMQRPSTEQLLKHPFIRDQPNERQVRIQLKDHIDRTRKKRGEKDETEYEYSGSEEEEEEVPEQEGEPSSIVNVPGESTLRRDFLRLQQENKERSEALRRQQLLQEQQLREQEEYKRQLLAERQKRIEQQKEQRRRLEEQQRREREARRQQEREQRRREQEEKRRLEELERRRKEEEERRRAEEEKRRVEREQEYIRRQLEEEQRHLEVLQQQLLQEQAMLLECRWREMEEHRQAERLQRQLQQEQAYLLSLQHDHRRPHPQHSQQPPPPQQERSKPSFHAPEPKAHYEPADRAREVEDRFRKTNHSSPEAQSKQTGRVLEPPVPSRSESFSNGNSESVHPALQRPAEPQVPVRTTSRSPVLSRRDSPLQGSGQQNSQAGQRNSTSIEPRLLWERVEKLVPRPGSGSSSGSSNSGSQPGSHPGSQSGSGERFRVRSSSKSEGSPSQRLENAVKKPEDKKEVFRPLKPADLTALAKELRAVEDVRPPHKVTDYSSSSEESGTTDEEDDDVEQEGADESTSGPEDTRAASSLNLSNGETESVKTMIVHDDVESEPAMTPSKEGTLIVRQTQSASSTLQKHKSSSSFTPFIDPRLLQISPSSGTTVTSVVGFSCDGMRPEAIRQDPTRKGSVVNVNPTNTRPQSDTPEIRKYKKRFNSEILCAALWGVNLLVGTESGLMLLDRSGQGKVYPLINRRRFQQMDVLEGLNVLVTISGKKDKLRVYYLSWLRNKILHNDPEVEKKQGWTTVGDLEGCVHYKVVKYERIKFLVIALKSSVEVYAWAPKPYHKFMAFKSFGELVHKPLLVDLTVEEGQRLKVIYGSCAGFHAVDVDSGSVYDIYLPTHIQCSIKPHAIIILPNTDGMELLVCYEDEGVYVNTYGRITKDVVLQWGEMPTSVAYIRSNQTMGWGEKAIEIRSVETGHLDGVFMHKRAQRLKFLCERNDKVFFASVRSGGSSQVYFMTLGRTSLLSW

The first test addresses T1, Mitogen-activated protein kinase kinase kinase kinase 2 (Homo sapiens) (UniProt Q12851).
T1 sequence (whole entry): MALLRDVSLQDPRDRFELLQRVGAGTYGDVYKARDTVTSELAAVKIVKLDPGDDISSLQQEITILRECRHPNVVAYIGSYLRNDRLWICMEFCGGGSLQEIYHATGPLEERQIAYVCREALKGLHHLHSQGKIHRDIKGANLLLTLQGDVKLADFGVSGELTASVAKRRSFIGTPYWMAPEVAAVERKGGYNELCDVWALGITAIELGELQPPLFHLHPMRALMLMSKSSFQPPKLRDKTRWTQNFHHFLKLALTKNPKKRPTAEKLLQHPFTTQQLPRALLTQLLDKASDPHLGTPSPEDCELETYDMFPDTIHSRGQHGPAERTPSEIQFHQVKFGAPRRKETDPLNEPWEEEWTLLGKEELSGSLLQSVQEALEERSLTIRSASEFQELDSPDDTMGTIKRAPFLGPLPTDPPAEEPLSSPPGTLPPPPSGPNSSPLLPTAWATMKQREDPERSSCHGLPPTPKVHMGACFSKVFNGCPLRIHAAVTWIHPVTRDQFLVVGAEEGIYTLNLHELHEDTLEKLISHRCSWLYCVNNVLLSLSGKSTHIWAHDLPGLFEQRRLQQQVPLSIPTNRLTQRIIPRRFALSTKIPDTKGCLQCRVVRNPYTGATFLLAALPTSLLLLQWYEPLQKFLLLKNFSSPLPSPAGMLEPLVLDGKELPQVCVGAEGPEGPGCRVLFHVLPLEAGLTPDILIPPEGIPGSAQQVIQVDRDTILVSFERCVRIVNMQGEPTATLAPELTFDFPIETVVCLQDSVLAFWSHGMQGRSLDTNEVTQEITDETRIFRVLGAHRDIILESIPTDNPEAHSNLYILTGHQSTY
The settings on record: at 1 µM.
A word on the inhibition: it is the percentage by which the read-out fell short of the control. Molecule `NC(=O)c1ccc(Oc2nccc(-c3c(-c4ccc(F)cc4)ncn3C3CCNCC3)n2)cc1` yielded an inhibition of 1.55%.
Still for that read-out and setting: in the case of `Fc1ccc(-c2ncn(CCCN3CCOCC3)c2-c2ccncc2)cc1` it was 1.14%.
On the same count and under the same terms, in the case of `COc1cccc(/C=N/Nc2ncnc3c2cnn3-c2cccc(OC)c2)c1` it was 2.67%.
Same read-out and setting: for `N#Cc1ccc(Oc2nccc(-c3c(-c4ccc(F)cc4)ncn3C3CCNCC3)n2)cc1` the value was 4.07%; for `COc1ccc(-c2ccc3c(NC(=O)C4CC4)n[nH]c3n2)cc1`, 0.37%; for `O=C(Nc1n[nH]c2cc(-c3ccccc3)ccc12)C1CC1`, 4.2%.
`COC(=O)Nc1nc2ccc(Sc3ccc(NC(=O)Nc4cc(C(F)(F)F)ccc4F)cc3)cc2[nH]1` came in with an inhibition of 27.5%.
`CN(c1ccc(NC(=O)Nc2c(Cl)cccc2Cl)cc1)c1ccnc(Nc2cccc(CS(C)(=O)=O)c2)n1`: the inhibition stood at 32.9%.
Take `O=C1Nc2ccc(I)cc2C1=Cc1cc(Br)c(O)c(Br)c1`: the inhibition stood at 3.6%.
Still for that read-out and setting: in the case of `Clc1ccc(CNc2nccc(-c3cnn4ncccc34)n2)cc1` it was 9.93%.
On the same count and under the same terms, in the case of `C/C(Nc1ccc(S(N)(=O)=O)cc1)=C1/C(=O)Nc2ccccc21` it was 17.7%; in that of `CCc1nccc2c1nc(-c1nonc1N)n2CC`, 2.26%; in that of `NC(=O)c1cc(-c2ccncc2)cc(-c2ccccc2)c1N`, 0.97%.
In turn, `COc1cc(Nc2ncc(-c3ccccc3)o2)cc(OC)c1OC` returned an inhibition of 11.5%.
The same measure, in the same setting: in the case of `NS(=O)(=O)c1ccc(N/N=C2\C(=O)Nc3ccc(-c4cnco4)cc32)cc1` it was 4.85%.
`COc1cc2ncn(-c3cc(OCCc4ccccc4)c(C(N)=O)s3)c2cc1OC`: the inhibition is 7.11%.
As for `Cc1nnc(-c2ccc(C)c(-c3ccc(C(=O)NCc4ccc(Cl)cc4)cc3)c2)o1`, the inhibition turned out to be 1.6%.
The same measure, in the same setting: for `C#Cc1cccc(Nc2ncnc3ccc(OCCCCNCCS(C)(=O)=O)cc23)c1` the value was 5.3%.
The molecule `COc1cccc(-n2cnc3c(N/N=C/c4ccncc4)ncnc32)c1` had an inhibition of 1.25%.
Same read-out and setting: for `COc1ccc2cc(-c3c(-c4ccncc4)nc(-c4ccc(S(C)(=O)=O)cc4C)n3C)ccc2c1` the value was 0.3%; for `COc1ccc2ncn(-c3cc(O[C@H](C)c4ccccc4Cl)c(C(N)=O)s3)c2c1`, 11%.
In the case of `O=C1NC(=O)C(c2cccc(Cl)c2)=C1Nc1ccc(Cl)c(C(=O)O)c1`, the inhibition was determined as 2.05%.
In turn, `CN1CCN(CCCNc2nc3ccc(Oc4ccc(NC(=O)Nc5cc(C(F)(F)F)ccc5F)cc4)cc3[nH]2)CC1` displayed an inhibition of 8.26%.
Still for that read-out and setting: for `C[C@@H](Oc1cc(-n2cnc3ccc(OC4CCN(C)CC4)cc32)sc1C(N)=O)c1ccccc1Cl` the value was 18.4%; for `c1ccc(Oc2ccc(Nc3ncc(-c4ccccc4)o3)cc2)cc1`, 1.62%.
Take `CN(C)CCCNc1nccc(-c2c(-c3ccc(F)cc3)nn3cc(C(F)(F)F)ccc23)n1`: the inhibition came to 7.36%.
On the same count and under the same terms, in the case of `COc1cc2ncn(-c3cc(OCc4ccccc4C(F)(F)F)c(C(C)=O)s3)c2cc1OC` it was 7.42%; in that of `COc1ccc2cc(-c3c(-c4ccncc4)nc(-c4ccc([S+](C)[O-])cc4C)n3C)ccc2c1` (stereo not drawn), 0.1%; in that of `Fc1ccc(-c2ncn(C3CCNCC3)c2-c2ccnc(Oc3ccc4c(c3)OCO4)n2)cc1`, 9.73%.
`NC(=O)c1cc(-c2ccc(F)cc2)cc(-c2ccncc2)c1N` returned an inhibition of 2.33%.
`CCC(=O)Nc1ccc(C)c(-c2ccc(C(=O)NCC3CC3)cc2)c1` yielded an inhibition of 1.16%.
The same measure, in the same setting: for `c1ccc(-c2n[nH]cc2-c2ccnc(-c3ccc(OCCN4CCOCC4)cc3)c2)nc1` the value was 7.48%; for `O=C(NCC1CC1)c1ccc(-c2cccc(C(=O)NC3CC3)c2)cc1`, 2.37%; for `NC(=O)Cc1ccccc1Oc1nccc(-c2c(-c3ccc(F)cc3)ncn2C2CCNCC2)n1`, 3.36%.

Another test concerns the target Mitogen-activated protein kinase kinase kinase kinase 4 (Homo sapiens) (UniProt O95819). The settings on record: at 0.1 µM.
Molecule `NC(=O)c1ccc(Oc2nccc(-c3c(-c4ccc(F)cc4)ncn3C3CCNCC3)n2)cc1` gave an inhibition of 1.45%.
On to `Fc1ccc(-c2ncn(CCCN3CCOCC3)c2-c2ccncc2)cc1`, for which the inhibition was 2.27%.
On the same count and under the same terms, for `COc1cccc(/C=N/Nc2ncnc3c2cnn3-c2cccc(OC)c2)c1` the value was 7.63%; for `N#Cc1ccc(Oc2nccc(-c3c(-c4ccc(F)cc4)ncn3C3CCNCC3)n2)cc1`, 3.8%.
Turning to `COc1ccc(-c2ccc3c(NC(=O)C4CC4)n[nH]c3n2)cc1`, the inhibition worked out at 5.28%.
The same measure, in the same setting: for `O=C(Nc1n[nH]c2cc(-c3ccccc3)ccc12)C1CC1` the value was 33.6%; for `COC(=O)Nc1nc2ccc(Sc3ccc(NC(=O)Nc4cc(C(F)(F)F)ccc4F)cc3)cc2[nH]1`, 5%; for `CN(c1ccc(NC(=O)Nc2c(Cl)cccc2Cl)cc1)c1ccnc(Nc2cccc(CS(C)(=O)=O)c2)n1`, 34.3%.
The molecule `O=C1Nc2ccc(I)cc2C1=Cc1cc(Br)c(O)c(Br)c1` had an inhibition of 31.7%.
In turn, `Clc1ccc(CNc2nccc(-c3cnn4ncccc34)n2)cc1` came in with an inhibition of 3.91%.
The molecule `C/C(Nc1ccc(S(N)(=O)=O)cc1)=C1/C(=O)Nc2ccccc21` showed an inhibition of 44.9%.
On the same count and under the same terms, in the case of `CCc1nccc2c1nc(-c1nonc1N)n2CC` it was 2.56%; in that of `NC(=O)c1cc(-c2ccncc2)cc(-c2ccccc2)c1N`, 11.9%; in that of `COc1cc(Nc2ncc(-c3ccccc3)o2)cc(OC)c1OC`, 2.13%.
On the same count and under the same terms, in the case of `NS(=O)(=O)c1ccc(N/N=C2\C(=O)Nc3ccc(-c4cnco4)cc32)cc1` it was 65.1%; in that of `COc1cc2ncn(-c3cc(OCCc4ccccc4)c(C(N)=O)s3)c2cc1OC`, 5.29%.
In turn, `Cc1nnc(-c2ccc(C)c(-c3ccc(C(=O)NCc4ccc(Cl)cc4)cc3)c2)o1` had an inhibition of 5.65%.
In turn, `C#Cc1cccc(Nc2ncnc3ccc(OCCCCNCCS(C)(=O)=O)cc23)c1` showed an inhibition of 5.65%.
`COc1cccc(-n2cnc3c(N/N=C/c4ccncc4)ncnc32)c1` came in with an inhibition of 1.22%.
Still for that read-out and setting: for `COc1ccc2cc(-c3c(-c4ccncc4)nc(-c4ccc(S(C)(=O)=O)cc4C)n3C)ccc2c1` the value was 4.65%; for `COc1ccc2ncn(-c3cc(O[C@H](C)c4ccccc4Cl)c(C(N)=O)s3)c2c1`, 4.38%; for `O=C1NC(=O)C(c2cccc(Cl)c2)=C1Nc1ccc(Cl)c(C(=O)O)c1`, 2.67%.
`CN1CCN(CCCNc2nc3ccc(Oc4ccc(NC(=O)Nc5cc(C(F)(F)F)ccc5F)cc4)cc3[nH]2)CC1` came in with an inhibition of 2.15%.
The same measure, in the same setting: for `C[C@@H](Oc1cc(-n2cnc3ccc(OC4CCN(C)CC4)cc32)sc1C(N)=O)c1ccccc1Cl` the value was 3.22%; for `c1ccc(Oc2ccc(Nc3ncc(-c4ccccc4)o3)cc2)cc1`, 3.28%.
Take `CN(C)CCCNc1nccc(-c2c(-c3ccc(F)cc3)nn3cc(C(F)(F)F)ccc23)n1`: the inhibition is 5.21%.
Same read-out and setting: for `COc1cc2ncn(-c3cc(OCc4ccccc4C(F)(F)F)c(C(C)=O)s3)c2cc1OC` the value was 4.05%; for `COc1ccc2cc(-c3c(-c4ccncc4)nc(-c4ccc([S+](C)[O-])cc4C)n3C)ccc2c1` (stereo not drawn), 1.21%; for `Fc1ccc(-c2ncn(C3CCNCC3)c2-c2ccnc(Oc3ccc4c(c3)OCO4)n2)cc1`, 2.42%.
Still for that read-out and setting: in the case of `NC(=O)c1cc(-c2ccc(F)cc2)cc(-c2ccncc2)c1N` it was 4.49%.
On to `CCC(=O)Nc1ccc(C)c(-c2ccc(C(=O)NCC3CC3)cc2)c1`, for which the inhibition was found to be 4.98%.
Same read-out and setting: in the case of `c1ccc(-c2n[nH]cc2-c2ccnc(-c3ccc(OCCN4CCOCC4)cc3)c2)nc1` it was 28.6%; in that of `O=C(NCC1CC1)c1ccc(-c2cccc(C(=O)NC3CC3)c2)cc1`, 2.9%.
On the same count and under the same terms, in the case of `NC(=O)Cc1ccccc1Oc1nccc(-c2c(-c3ccc(F)cc3)ncn2C2CCNCC2)n1` it was 5.19%.
